Data as given in PubChem BioAssay AID485297 (National Center for Advancing Translational Sciences (NCATS), 2010).
The whole screen tested about 320,000 compounds, of which about 9,100 (2.8%) were called active. Entries that show only a call come without a potency. Not shown: some 3% with an inconclusive outcome. The call rests on the fitted dose curve; in most records, active means well fitted activation curve with a large enough effect; inconclusive means small, poorly fitted or top-dose-only effect; inactive means no such curve, though single readings can be large or run the other way. The full list was thinned out, with actives kept by preference.

Assay: qHTS Assay for Rab9 Promoter Activators; further: nearly all actives have a fitted effect of over 60% in size
Conditions: Huh7 Rab9 promoter-luciferase reporter, luminescence, 24 h; series mostly up to 9.22 µM
Summary of the method: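 Steps: seed 1500 Huh7 Rab9-luc cells per well, rest 2 h at 37 °C; add compound in DMSO; incubate 24 h; add luciferase reagent, 10 min ambient; read luminescence.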
Potency means the concentration at half of the fitted maximal effect.

SMILES | Potency
COC(=O)CSc1nnc(-c2cccnc2)o1 | inactive
CSCCC(NC(=O)c1ccco1)C(=O)NCCc1ccc(F)cc1 (centres undefined) | inactive
CCCn1c(N)c(C(=O)CSc2nnc3n2CCCCC3)c(=O)[nH]c1=O | inactive
Cc1cc(C)cc(OCC(=O)OCC(=O)NC2CCCC2)c1 | inactive
O=C(CN1CCN(S(=O)(=O)/C=C/c2ccccc2)CC1)Nc1ccc(N2CCOCC2)cc1 | inactive
CCN(CC(=O)Nc1c(F)cccc1F)C(=O)c1ccc(-c2ccccc2)cc1 | inactive
Brc1ccc(-c2csc(N/N=C/c3ccc4c(c3)OCO4)n2)cc1 | inactive
O=[N+]([O-])c1ccc2oc(-c3cccc(O)c3)nc2c1 | 3160 nM (active)
Cc1nnc(NC(=O)/C=C/c2ccco2)s1 | inactive
CN1CCC(N(C)S(=O)(=O)c2ccc(NC(=O)c3cccc(C#N)c3)cc2)CC1 | inactive
CNS(=O)(=O)c1cccc(C(=O)OCC(=O)N2c3ccccc3NC(=O)C2(C)C)c1 | inactive
COc1cc(/C=N/NC(=O)c2ccc(N3CCCC3=O)cc2)ccc1O | 3980 nM (active)
O=C(N/N=C/c1ccc2c(c1)OCO2)C(=O)N1CCCC1 | 2820 nM (active)
CCCCSc1nc2ccccc2[nH]1 | 2000 nM (active)
CCOc1ccc2cc(C#N)c(SCC(=O)OC)nc2c1 | 1580 nM (active)
CN(CC(=O)Nc1ccc(F)c(F)c1F)C(=O)C1CC(=O)N(C2CCCC2)C1 (centres undefined) | inactive
O=S(=O)(Nc1ccc2nc(N3CCOCC3)sc2c1)c1ccccc1 | 2820 nM (active)
CN(C)C(=O)c1ccc(NC(=O)COC(=O)c2cc3c(s2)CCCCC3)cc1 | inactive
COc1ccc2nc(N3CCN(C(=O)c4ccc([N+](=O)[O-])o4)CC3)sc2c1 | inactive
O=C(Nc1ccccc1-c1nc2ccccc2[nH]c1=O)c1cccs1 | inactive
O=C(OCc1ccccc1F)c1ccc2c(c1)OCCO2 | 3160 nM (active)
CC(=O)Nc1ccc(Nc2cc(C)nc(Nc3ccc(NC(C)=O)cc3)n2)cc1 | inactive

SMILES | Potency
CCCn1c(CCNc2nc(-c3ccc(OC)cc3)cs2)nc2ccccc21 | inactive
c1ccc(C2CCC(N3CCC(N4CCCCC4)CC3)CC2)cc1 (centres undefined) | inactive
c1ccc(CN=C2Nc3ccccc3CS2)nc1 | 891 nM (active)
COc1cc(OC)cc(C(=O)NCC(=O)N2CCCCCCC2)c1 | inactive
CC1CCN(C(=O)COC(=O)c2cc(=O)[nH]c3ccccc23)CC1 | 2510 nM (active)
c1ccc(Nc2nc(-c3ccncc3)cs2)nc1 | 1580 nM (active)
O=C(Nc1nnc(CCN2CCCCC2)s1)c1cccc(Cl)c1 | inactive
COc1ccc(NC(=O)Cn2cc(C(=O)c3ccncc3)c(=O)c3cc(C)ccc32)cc1Cl | inactive
Cc1c(NS(=O)(=O)c2cc(C(=O)NCCc3ccc(F)cc3)cc(Cl)c2Cl)c(=O)n(-c2ccccc2)n1C | inactive
COc1ccccc1CC(=O)Nc1ccc(F)cc1F | inactive
COc1ccc(C(=O)NCC2CCCCC2)cc1S(=O)(=O)N1CCCC1 | inactive
Cn1ccnc1SCC(=O)Nc1ccc2c(c1)OCCO2 | 2510 nM (active)
Cc1nc(/N=C(\N)NC(=O)NC2CCCCC2)nc2ccccc12 | inactive
CC(C)(C)OC(=O)N/N=C/c1ccc(C(=O)O)cc1 | inactive
COc1cccc(NC(=O)CN(C)CC(=O)c2c(N)n(Cc3ccccc3)c(=O)n(C)c2=O)c1 | inactive
C=CCn1c(SCC(=O)Nc2ccc(NC(C)=O)cc2)nc2sc(C)c(C)c2c1=O | inactive
Cc1ccc(S(=O)(=O)Nc2nc3ccccc3s2)cc1[N+](=O)[O-] | inactive
COc1ccc(NS(=O)(=O)c2ccc3oc(SCC(N)=O)nc3c2)cc1 | inactive
C/C=C\C=C\C(=O)N1CC2(CC(c3cccc(NC(=O)/C(C)=C\C)c3)=NO2)C[C@H]1C(N)=O (some centres undefined) | inactive
CC(=O)/C(C)=N/O | inactive
CC(=O)c1ccc(NC(=O)c2sc3nc4n(c(=O)c3c2C)CCCCC4)cc1 | inactive
Cc1ccc(SCCSc2ncccn2)cc1 | 2000 nM (active)

SMILES | Potency
O=C(CNc1ccccc1N1CCCC1=O)Nc1cc(Cl)ccc1-n1cncn1 | inactive
O=C(/C=C/c1cccc([N+](=O)[O-])c1)OCC(=O)N1CCOCC1 | inactive
CC(C)C(=O)NCc1cc(-c2ccc(Cl)cc2)no1 | inactive
Cc1cc(NC(=O)CSc2nc(C(C)C)nc3sc4c(c23)CCC(C)C4)no1 (centres undefined) | inactive
Fc1ccccc1/C=N/n1c(-c2cccnc2)n[nH]c1=S | inactive
COc1ccc(/C=N/OCC(=O)N(Cc2ccccc2)c2ccccc2C(=O)O)cc1 | inactive
CCCc1ccc(-c2csc(NC(=O)Cc3cccs3)n2)cc1 | inactive
CN(C)c1ccnc2sc(C(=O)c3ccccc3)c(N)c12 | 2820 nM (active)
O=c1c2ccccc2nc2n1C(CSc1ccc(Cl)cc1)CN2 (centres undefined) | inactive
COc1ccc(Nc2nc(-c3ccccc3)cs2)cc1 | 2510 nM (active)
Cc1ccc(S(=O)(=O)Nc2nc(CN3CCOCC3)nc3sc(C)c(C)c23)cc1 | inactive
COc1ccc(C)cc1NC(=O)CN1c2cccc3cccc(c23)S1(=O)=O | inactive
CCOc1ccc(NC(=O)COC(=O)C2CCC(=O)N2)c([N+](=O)[O-])c1 (centres undefined) | inactive
O=C(Nc1nnc(C2CC2)s1)c1ccccn1 | 447 nM (active)
O=C(Nc1ccncc1)c1c(F)cccc1F | inactive
Cc1noc(C)c1C(=O)Nc1ccccn1 | inactive
N#Cc1ccc(OCC(=O)NC(=O)NC2CCS(=O)(=O)C2)cc1 (centres undefined) | inactive
COc1ccccc1CNC(=O)CCCN1C(=O)NC2(CCCC2)C1=O | inactive
O=C(CCNS(=O)(=O)c1ccccc1)NCCSc1ccc(Br)cc1 | inactive
CC1(C)O[C@@H]2[C@H](O1)[C@@H](COS(=O)(=O)O)O[C@H]2n1ccc(=O)[nH]c1=O | inactive
CC(=O)c1c(C)[nH]c(C(=O)OCC(=O)Nc2c(C)cccc2C)c1C | inactive
CC1CCCC(C)N1/N=C/c1ccccc1OC(F)F (centres undefined) | inactive

SMILES | Potency
Cc1ccsc1C(=O)OCC(=O)Nc1cccc(F)c1 | inactive
C=CCn1c(SCC(=O)NC(=O)Cc2ccccc2)nc2ccccc2c1=O | inactive
NC(=O)Cc1ccc2c(c1)[nH]c1ccccc12 | inactive
CC(C)c1nc2cc(C(=O)NC(C)c3cnn(C)c3)ccc2o1 (centres undefined) | inactive
CN(CCN1CCOCC1)Cc1nc(-c2ccc3c(c2)OCO3)no1 | inactive
CN(C)S(=O)(=O)c1ccc(C(=O)NCC2(N3CCOCC3)CCCCC2)cc1 | inactive
Cc1cc(C#N)c(SCC(N)=O)nc1-c1ccc(F)cc1 | inactive
CCOc1cc(/C=C/C(=O)OCC(=O)NCCN2C(=O)CSC2=O)ccc1OCC(C)C | inactive
Cc1noc(C)c1C(=O)NCC1COc2ccccc2O1 (centres undefined) | inactive
Cc1cccc(Nc2nnc(SCC(=O)c3c(N)n(C4CC4)c(=O)[nH]c3=O)s2)c1C | inactive
CN(c1ccccc1)S(=O)(=O)c1cccc(NC(=O)Cc2ccc(Cl)cc2)c1 | inactive
O=C(Cc1nc2ccccc2[nH]c1=O)c1ccc(Cl)cc1 | 2000 nM (active)
CCOC(=O)c1sc(NC(=O)COc2ncnc3ccccc23)c(C(=O)OCC)c1C | inactive
COC(=O)c1ccc(-c2c(-c3ccccc3)ncc3cc(OC)c(OC)cc23)cc1 | inactive
CCn1c(SCC(=O)Nc2nccs2)nnc1-c1ccco1 | inactive
CCC(C)NC(=O)c1ccc(NC(=O)CC2SC(N3CCCCC3)=NC2=O)cc1 (centres undefined) | inactive
CCN(CC)S(=O)(=O)c1cc(C(=O)Nc2cc(S(=O)(=O)N3CCOCC3)ccc2N2CCCC2)ccc1F | inactive
O=C(Nc1ccc2oc(-c3ccccc3F)nc2c1)c1ccco1 | 1000 nM (active)
COc1ccc(C(=O)Nc2ccc(F)cc2F)cc1 | 2510 nM (active)
CCCC(=O)n1nc(-c2ccccc2)nc1N | inactive
CCC(=O)NC(=S)Nc1ccc(NC(=O)c2ccco2)c(Cl)c1 | inactive
COC(=O)c1cn(CC(=O)NCc2cccs2)c2ccccc12 | 3550 nM (active)

SMILES | Potency
CCc1sc(C(=O)N2CCN(CC(=O)Nc3cccc(F)c3)CC2)cc1C | inactive
COc1ccc(S(=O)(=O)Nc2cc(C)on2)cc1NC(C)=O | inactive
Cc1ncc(CC(=O)n2cc(C(=O)c3cc(Cl)ccc3O)cn2)s1 | inactive
Cc1cc(NC(=O)COn2nnc3ccccc32)no1 | inactive
O=C(CN1CCN(c2ccccn2)CC1)N1CCc2ccccc21 | inactive
CCc1ccc(NC(=O)Cn2nnc(C(=O)NCc3ccc4c(c3)OCO4)c2N)cc1 | inactive
O=C(CNC(=O)c1ccc(F)cc1)c1ccccc1 | 794 nM (active)
CCNC(=O)CC1C(=O)N(c2ccc(OC)cc2)C(=S)N1CCc1ccncc1 (centres undefined) | inactive
CCCC(=O)Nc1ccc2c(c1)nc(CCNC(=O)c1ccco1)n2C | inactive
CC1CCN(S(=O)(=O)c2ccc3c(c2)n(C)c(=O)n3C)CC1 | inactive
c1cnc(Nc2nc(-c3ccc4ccccc4c3)cs2)nc1 | 282 nM (active)
Clc1ccc2nc(CSc3ccccc3)cn2c1 | 316 nM (active)
Nc1nnc(SCC(=O)NCC(=O)Nc2ccc(F)c(F)c2F)s1 | inactive
O=C(Nc1ccc(C(F)(F)F)cc1)c1cccc(-n2cnnn2)c1 | inactive
COC(=O)Cn1cc(C(=O)c2cccs2)c2ccccc21 | inactive
Cn1c(CN2CCOCC2)nc2cc(NC(=O)c3ccc(Cl)cc3)ccc21 | inactive
C/C(=N\NC(=O)c1ccccc1F)c1ccccn1 | 316 nM (active)
CC(=O)c1sc(NC(=O)CCCOc2ccccc2C)nc1C | inactive
CCN(CC(=O)NCCc1ccccc1)S(=O)(=O)c1ccc(C)cc1 | inactive
O=C(NCc1ccncc1)c1cccc(NS(=O)(=O)c2ccc(F)c(F)c2)c1 | inactive
CC(=O)Nc1ccc(NC(=O)CSc2nnnn2C2CCCCC2)cc1 | inactive
